Sampled rows, rich in hits. Any-hit rate of the full collection: about 2.4%.
A549 tox = kills or reduces viability of A549 cells in Nrf2 counter-screen; A549 ARE-Fluc cells, CellTiter-Fluor viability, 18-24 h; Potency, µM (top dose mostly 46 µM), inactives show at the top dose activity change, negative = cytotoxicity, hits mostly inhibitors; hit rate 0.16% among 390,000; AID 504648; also: % is scaled to controls: 0 for no effect and ±100 for the full control effect
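A549 ARE-Fluc cells in 5% FBS OPTI-MEM, 5000 cells/well, rested 2 h then exposed to compounds in concentration-response for 18-24 h at 37 °C. Viability by CellTiter-Fluor fluorescence (Ex 405/Em 525) after 30 min; luciferase luminescence (BugLite, 15 min, RT) read afterwards.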
Nrf2 inh = Nrf2 pathway inhibition; A549 ARE-Fluc reporter, luciferase luminescence, 18-24 h; Potency, µM (highest dose often 46 µM), without a hit: at the top dose activity change, negative = inhibition, usual class: inhibitors; hit rate 2.1% among 360,000; AID 504444; also: % is scaled to controls: 0 for no effect and ±100 for the full control effect; nearly all actives have a fitted effect of over 60% in size
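In this cell-based qHTS, ARE-driven firefly luciferase in A549 cells reports Nrf2 activity; the luminescent signal after BugLite lysis is the measured value, with a prior CellTiter-Fluor read for cell health.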
PINK1 expr mod = modulators of PINK1 expression; PINK1 immunofluorescence, high-content cytometry, 24 h; Potency, µM (titrated, usually from 76.6 µM), for the others: top-dose activation (PINK1 increase), hits mostly activators; hit rate 0.2% among 410,000; AID 624263; active = well fitted activation curve with a large enough effect; inconclusive = small, poorly fitted or top-dose-only effect; cell line not stated here; also: % of control where 0% means no effect; nearly all actives have a fitted effect of over 65% in size
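Decision-based qHTS: stable cells, 24 h exposure to five compound concentrations, CCCP as control. Fixed cells stained for PINK1 plus nuclear, mitochondrial and cell markers, cytometer read.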
Nrf2 ARE act = activates Nrf2 signaling; AREc32 ARE-luciferase reporter (MCF7-derived line), luminescence, 24 h; Potency, µM (top dose mostly 46.1 µM), for the others: at the highest dose activation, hits mostly activators; hit rate 0.31% among 410,000; AID 624171; also: % of control where 0% means no effect; nearly all actives have a fitted effect of over 65% in size
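Reporter line AREc32 (ARE-Fluc), seeded overnight in OPTI-MEM with 5% FBS; compound pin-transferred, 24 hr at 37 deg C, 5% CO2; luminescent read-out.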
Epigenetic reg = regulators of epigenetic silencing causing reporter derepression in mouse cells | hit rate 0.2% among 280,000 | murine LDR cells, GFP reporter derepression, 30 h | Potency, µM (doses to about 53.9 µM), for the others: at the top dose GFP activation, usual class: activators | AID 1865; also: % of control where 0% means no effect; nearly all actives have a fitted effect of over 60% in size
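Murine LDR cells bearing a silenced CMV-driven GFP reporter were exposed to compound for 30 h at 37 C. After PBS washes, GFP-positive cells (20-120 um objects) counted by laser-scanning microplate cytometry.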
Numbers without * were called inactive; ? = inconclusive; · = no result shown; ! = not confirmed by another sample; [ ] = remark or other dose. Unless noted, calls follow the shape of the dose curve; as a rule, active = well fitted curve in the direction sought with a large enough effect; inconclusive = small, poorly fitted or top-dose-only effect, or another doubt; inactive = no such curve, though single readings can be large; an effect the other way counts as inactive or inconclusive. Potency is read from the fitted curve at half-maximal effect.

SMILES	A549 tox	Nrf2 inh	PINK1 expr mod	Nrf2 ARE act	Epigenetic reg
CCOc1cc(C(=O)Nc2cnccn2)cc(OCC)c1OCC	-13%[1.84 µM]	3%	14µM*	-1%	1%
O=C(/C=C/c1ccccc1)NC(=S)Nc1ccccc1O	-9%	3%	2%	23%	·
COc1ccc(S(=O)(=O)NCc2ccncc2)cc1NC(=O)c1ccc(Cl)cc1	-3%	4.6µM*	5%	2%	·
O=C(NCCCN1CCN(c2ccccc2F)CC1)c1nnc(Cc2ccc(Cl)cc2Cl)o1	-15%	18µM*	-1%	4%	0%
COc1ccc(S(=O)(=O)Nc2ccc(Oc3ncccn3)c(Cl)c2)cc1	-3%	?	0%	0%	13%
CCOCCn1ccc2c(OCC(=O)Nc3ccc(OC)c(OC)c3)cccc2c1=O	-18%	12µM*	4%	0%	·
O=C(CSc1nc2ccccc2c(=O)n1CCCN1CCOCC1)Nc1cccc(S(=O)(=O)N2CCCCCC2)c1	?	23µM*	-2%	2%	-2%
COc1cc(OCc2ccccc2)c(C(=O)/C=C/c2ccc3c(c2)OCO3)c(OC)c1OC	0%	21µM*	0%	?	·
Cc1ccc(NS(=O)(=O)c2cc(C(=O)O)ccc2Cl)cc1C	·	·	·	·	0%
C1=Cc2ccccc2/C1=C\c1cccc(/C=C2\C=Cc3ccccc32)c1	·	·	0%	·	·
COC(=O)C1=C(C)NC(=O)/C1=C\c1cc(C)n(-c2ccccc2C)c1C	-22%	?	-1%	3%	0%
Cc1ccc(C(=O)NCCc2nnc3n2CCN(Cc2ccnc4ccccc24)CC3)c(C)c1	·	·	-1%	·	·
Cc1ccc(N/C(C(Cl)=C(Cl)Cl)=C(/Cl)[N+](=O)[O-])c(C)c1	-2%	-11%	10%	22µM*	?
N#CN=c1snc(-c2ccccc2)n1-c1ccc(Br)cc1	1%	28%	-1%	·	·
CS(=O)(=O)n1nc(-c2ccc(Cl)cc2)nc1N	1%	4%	-2%	1%	-1%
Cc1ccc(NC(=O)Cc2ccc(-n3c(C)nc4cccnc43)cc2)c(Cl)c1	-11%	21µM*	0%	0%	?
CC1CCN(c2ncnc3ccccc23)CC1	-14%	15µM*	3%	0%	1%
O=C(/C=C\Nc1cccc(F)c1)c1cccs1	-6%	?	1%	4µM*	-1%
COc1cc(/C=C2\CC/C(=C\c3cc(OC)c(O)c(OC)c3)C2=O)cc(OC)c1O	?	16µM*	2%	-1%	?
O=C(Cn1c(=O)n(Cc2nc(-c3ccccc3)no2)c(=O)c2ccccc21)Nc1cccc(C(F)(F)F)c1	-16%	16µM*	0%	-1%	0%
COc1ccc(NC(=O)c2cccc(N3C(=O)C4C5C=CC(C6CC56)C4C3=O)c2)c(OC)c1 (stereo unspecified)	-7%	?	0%	0%	·
O=C(Nc1ccc(S(=O)(=O)N(Cc2ccccc2)c2ccccc2)cc1)c1ccccc1F	0%	6%	2%	-1%	8%
COc1ccc(NS(=O)(=O)c2ccc(N3CCCCC3)c(N)c2)cc1	-8%	6.5µM*	12%	6%	·
N#C/C(=C/c1ccc(N2CCCCC2)o1)C(=O)Nc1ccc(Cl)cc1	-15%	·	13µM*	3%	0.63µM*
COc1ccccc1CN(C)C(=O)c1cccc(S(=O)(=O)N2CCCC2)c1	4%	-3%	-1%	-1%	·
SMILES	A549 tox	Nrf2 inh	PINK1 expr mod	Nrf2 ARE act	Epigenetic reg
Cc1cccc(Nc2ccc(S(=O)(=O)N3CCOCC3)cc2[N+](=O)[O-])c1	-10%	-25%	1%	0%	·
CCOc1ccc(S(=O)(=O)n2ccc(C)n2)c2ccccc12	?	23µM*	6%	0%	-1%
CCCc1cc(N2CCN(c3ccccc3F)CC2)n2cnnc2n1	-13%	16µM*	-1%	-1%	-5%
Cc1nc(SCC(=O)Nc2ccc(S(=O)(=O)N3CCOCC3)cc2)c2c(C)c(C)sc2n1	?	12µM*	-1%	0%	·
CC(C)[C@H](CO)Nc1nc(Nc2ccc(C(=O)O)c(Cl)c2)c2ncn(C(C)C)c2n1	·	·	·	·	1%
Cc1cc(C)nc(NC(=NCc2ccc3c(c2)OCO3)NC(=O)Nc2ccccc2)n1	2%	·	14µM*	-1%	4%
CC(=O)c1cccc(NC(=O)c2ccc(OCc3c(C)noc3C)cc2)c1	-2%	?	11%	-1%	·
CC(Oc1ccc(F)cc1)C(=O)Nc1cc(S(=O)(=O)N2CCOCC2)ccc1N1CCCCC1 (stereo unspecified)	?	21µM*	4%	2%	·
Cc1ccc(Cl)cc1N(C)C(=O)c1cc2ccc3cccnc3c2[nH]1	-4%	-14%	14%	4%	-1%
C/C=C(\CS(=O)(=O)c1ccccc1)S(=O)(=O)c1ccccc1	-18%	6%	-2%	13µM*	1%
Oc1cc2cc(-c3csc(-c4ccc(F)cc4)n3)cc3c2n1CCC3	·	·	0%	·	·
COC(=O)c1ccccc1NC(=O)c1ccc2c(c1)CCN2S(C)(=O)=O	4%	26%	0%	1%	5%
CC1CC1c1ccc(/C=C(\C#N)C(=O)Nc2ccc(Cl)cc2)o1 (stereo unspecified)	-11%	?	10%	6.3µM*	11%
COc1ccc(C2C(C(=O)Nc3cccnc3)=C(C)Nc3nc(SCc4ccccc4)nn32)cc1 (stereo unspecified)	0%	-8%[9.27 µM]	-1%	0%	3%
CCc1ccccc1NC(=O)c1cnn2c(C(F)(F)F)cc(-c3ccc(OC)c(OC)c3)nc12	-2%	10%	0%	-1%	13µM*
Cc1cc(/C=C2\SC(=S)NC2=O)c(C)n1-c1ccc(O)cc1	?	?	1%	4%	6%
O=C1c2ccccc2C(=O)N1c1ccncc1	-3%	8%	·	·	·
COc1ccc2cc(/C=N/NC(=O)c3ccc(CN(c4ccc(C)c(C)c4)S(C)(=O)=O)cc3)c(Cl)nc2c1	-3%	-18%	5%	0%	22µM*
C=CCN1C(=O)/C(=C/c2ccc(N(C)C)cc2)S/C1=N\c1nnc(CC)s1	·	·	·	·	13µM*
COc1ccc(N=c2scc(-c3ccc(OC)cc3)n2CCO)cc1	-24%	18µM*	-1%	2%	0%
Cc1cnc(-n2ncc(C(=O)NCc3ccncc3)c2C(C)C)nc1-c1ccc(F)cc1	·	·	-1%	·	·
O=C(NN=Cc1c(O)ccc2ccccc12)c1ccncc1	?	26µM*	-2%	0%	·

Source: PubChem (National Center for Advancing Translational Sciences (NCATS))
